The campaign covered roughly 5,500 compounds. About 2,000 (36%) were called active. Roughly 18% stayed inconclusive and do not appear here. Rule as the data show it: active = normalized growth mostly below about 0.91 (no sharp cut-off); inconclusive = no clear call, values can overlap the other calls; inactive = mostly above about 0.92. The list shows a part of the results.
Assay: chemical genetic growth profiling, strain panel (AID 1159580);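 also: tested at 20 µM; growth read once vehicle control cultures reached saturation at 30 °C; 1 = growth at the plate median or of vehicle wells; lower values mean less growth of the strain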
Settings: S. cerevisiae deletion strains, growth OD

Measured: normalized growth

CC(C)=CCC/C(C)=C/CC/C(C)=C/CSc1ccccc1C(=O)O
active: locus YCL061C, strain MRC1 (second series), hits give low values 0.938 | locus YGR229C, strain SMI1, hits give low values 0.742 | locus YOR083W, strain WHI5 (second series), hits give low values 0.855
inactive: locus YAL013W, strain DEP1, hits give low values 0.944 | locus YAL040C, strain CLN3, hits give low values 1.04 | locus YDR363W, strain ESC2, hits give low values 0.896 | locus YER002W, strain NOP16, hits give low values 0.958 | locus YGR078C, strain PAC10, hits give low values 0.928 | locus YNL175C, strain NOP13, hits give low values 0.956 | locus YNL197C, strain WHI3, hits give low values 0.965 | locus YNL224C, strain SQS1, hits give low values 0.974

CC(=O)OC/C=C(\C)CC/C=C(\C)CC/C=C(\C)CC/C=C(\C)CC/C=C(\C)CC/C=C(\C)CC/C=C(\C)CC/C=C(\C)CCC=C(C)C
inactive: locus YAL021C, strain ccr4, hits give low values 0.991 | locus YAL026C, strain drs2, hits give low values 0.973 | locus YAL030W, strain snc1, hits give low values 0.977 | locus YBL061C, strain skt5, hits give low values 0.981 | locus YBR009C, strain hhf1, hits give low values 0.98 | locus YBR023C, strain chs3, hits give low values 0.991 | locus YBR171W, strain sec66, hits give low values 0.98 | locus YBR231C, strain swc5, hits give low values 0.992 | locus YBR279W, strain paf1, hits give low values 0.987 | locus YCL011C, strain gbp2, hits give low values 0.959 | locus YCL016C, strain dcc1, hits give low values 0.981 | locus YCL061C, strain MRC1, hits give low values 0.997 | locus YCL069W, strain vba3, hits give low values 1 | locus YCR088W, strain abp1, hits give low values 0.995 | locus YDL005C, strain med2, hits give low values 0.976 | locus YDL040C, strain nat1, hits give low values 0.998 | locus YDR001C, strain nth1, hits give low values 0.966 | locus YDR069C, strain doa4, hits give low values 0.978 | locus YDR137W, strain rgp1, hits give low values 0.984 | locus YDR159W, strain sac3, hits give low values 1.02 | locus YDR195W, strain ref2 0.984 | locus YDR297W, strain sur2, hits give low values 0.993 | locus YDR334W, strain swr1, hits give low values 0.943 | locus YDR335W, strain msn5, hits give low values 0.982 | locus YDR392W, strain spt3, hits give low values 0.976 | locus YEL003W, strain gim4, hits give low values 0.98 | locus YEL037C, strain rad23, hits give low values 0.976 | locus YEL061C, strain CIN8 (second series), hits give low values 0.973 | locus YER015W, strain faa2, hits give low values 0.971 | locus YER016W, strain bim1, hits give low values 0.99 | locus YER111C, strain swi4, hits give low values 0.984 | locus YER155C, strain BEM2 (second series), hits give low values 1 | locus YFR010W, strain ubp6, hits give low values 0.967 | locus YGL167C, strain pmr1, hits give low values 0.981 | locus YGL173C, strain kem1, hits give low values 0.974 | locus YGL227W, strain vid30, hits give low values 0.987 | locus YGL240W, strain doc1, hits give low values 1.01 | locus YGL253W, strain hxk2, hits give low values 0.964 | locus YHR013C, strain ard1, hits give low values 0.969 | locus YHR027C, strain rpn1, hits give low values 0.974 | locus YHR030C, strain SLT2, hits give low values 1.04 | locus YHR079C, strain IRE1, hits give low values 1.04 | locus YHR142W, strain chs7, hits give low values 0.917 | locus YJL092W, strain hpr5, hits give low values 0.985 | locus YJL095W, strain BCK1 (second series), hits give low values 0.987 | locus YJL095W, strain BCK1, hits give low values 1.02 | locus YJL115W, strain asf1, hits give low values 0.951 | locus YJL129C, strain trk1, hits give low values 0.931 | locus YJL154C, strain vps35, hits give low values 0.971 | locus YJL164C, strain tpk1, hits give low values 0.976 | locus YJL166W, strain qcr8, hits give low values 0.99 | locus YJL187C, strain SWE1, hits give low values 0.986 | locus YJR066W, strain TOR1, hits give low values 1.01 | locus YKL160W, strain elf1, hits give low values 0.98 | locus YKR026C, strain gcn3, hits give low values 0.988 | locus YKR091W, strain srl3, hits give low values 0.984 | locus YLL001W, strain dnm1, hits give low values 0.968 | locus YLL026W, hits give low values 0.974 | locus YLL041C, strain sdh2, hits give low values 0.991 | locus YLR027C, strain aat2, hits give low values 0.997 | locus YLR113W, strain HOG1, hits give low values 0.991 | locus YLR221C, strain rsa3, hits give low values 0.942 | locus YLR258W, strain gsy2, hits give low values 0.997 | locus YLR262C, strain YPT6 (second series), hits give low values 0.996 | locus YLR320W, strain mms22, hits give low values 0.991 | locus YLR342W, strain FKS1, hits give low values 0.99 | locus YLR357W, strain rsc2, hits give low values 0.987 | locus YLR370C, strain arc18, hits give low values 0.994 | locus YLR384C, strain iki3, hits give low values 0.985 | locus YML120C, strain ndi1, hits give low values 0.977 | locus YMR058W, strain fet3, hits give low values 0.984 | locus YMR125W, strain sto1, hits give low values 0.939 | locus YMR129W, hits give low values 0.982 | locus YMR205C, strain PFK2, hits give low values 0.958 | locus YMR231W, strain pep5, hits give low values 0.989 | locus YNL071W, strain lat1, hits give low values 0.987 | locus YNL183C, strain NPR1, hits give low values 1.01 | locus YNL209W, strain ssb2, hits give low values 1 | locus YNL248C, strain rpa49, hits give low values 0.964 | locus YNL322C, strain KRE1 (second series), hits give low values 0.97 | locus YNR049C, strain mso1, hits give low values 0.975 | locus YOR001W, strain rrp6, hits give low values 1 | locus YOR070C, strain gyp1, hits give low values 0.984 | locus YOR080W, strain dia2, hits give low values 0.978 | locus YOR083W, strain WHI5, hits give low values 0.97 | locus YOR106W, strain vam3, hits give low values 0.909 | locus YOR231W, strain MKK1, hits give low values 1.02 | locus YOR265W, strain rbl2, hits give low values 0.996 | locus YOR270C, strain vph1, hits give low values 0.879 | locus YOR290C, strain snf2, hits give low values 0.941 | locus YPL051W, strain arl3, hits give low values 1 | locus YPL078C, strain atp4, hits give low values 0.977 | locus YPL106C, strain sse1, hits give low values 0.997 | locus YPL240C, strain hsp82, hits give low values 0.968 | locus YPL256C, strain CLN2, hits give low values 1.02

From PubChem BioAssay AID1159580 (chemical genetic matrix, 2015)
